Source: PubChem BioAssay AID651956 (Broad Institute, 2012)
Measured potencies and affinities stand elsewhere. Results filed as inconclusive are left out. The source made the active and inactive calls.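 How the source made its calls: active means in every test run, a fitted half-maximal concentration for signal decrease at or below twice the highest tested concentration; inconclusive means runs disagree, flat 30 to 70% decrease, or poor fit; inactive means the rest.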

Assay: miR-122 activators in hepatoma reporter cells, dose response, cell-based, Huh7 psiCHECK-miR122, Renilla luciferase, cherry-picked (AID 651956);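 further: Renilla luciferase from a miR-122 sensor reporter so lower signal means miR-122 activation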
Settings: 48 h; series mostly up to 35 µM

outcome, inactive:
COc1cccc(NC(=O)Nc2ccc3c(c2)C(=O)N(C)C[C@@H](OC)[C@@H](C)CN[C@H](C)CO3)c1
COc1ccc(C(NC(C)=O)c2cc(Cl)c3cccnc3c2O)cc1 (stereo not drawn)
COc1ccccc1NC(=O)Nc1ccc2c(c1)C(=O)N(C)[C@H]1CC[C@H](CC(=O)Nc3ccc4c(c3)COC4)O[C@@H]1CO2
CCCNC(=O)N1C[C@@H]2[C@H](c3ccccc31)[C@@H](CO)N2C(=O)C1CCOCC1
COCCNC(=O)C[C@H]1CC[C@@H]2[C@H](COc3ccc(NC(=O)c4cnccn4)cc3C(=O)N2C)O1
COc1ccc(-c2cn3c(C)c(C(=O)Nc4cccc(NC(C)=O)c4)sc3n2)cc1
CN(C)C(=O)C[C@@H]1CC[C@@H]2[C@@H](COc3ccc(NC(=O)C4CC4)cc3C(=O)N2C)O1
CC(C)NC(=O)N1C[C@@H]2[C@H](c3ccccc31)[C@@H](CO)N2C(=O)c1cccnc1
CN1C(=O)c2cc(NC(=O)c3cccc(F)c3)ccc2OC[C@@H]2O[C@H](CC(=O)NC3CCC3)CC[C@@H]21
COCC(=O)N1[C@H](CO)[C@H]2c3ccccc3N(C(=O)C3CC3)C[C@H]21
COC(=O)C[C@H]1CC[C@H]2[C@H](COc3ccc(NC(=O)NC(C)C)cc3C(=O)N2C)O1
O=C(C1CCCCC1)N1C[C@@H]2[C@H](c3ccccc31)[C@H](CO)N2Cc1ccccc1Cl
CN1C(=O)c2cc(NC(=O)c3ccc4c(c3)OCO4)ccc2OC[C@H]2O[C@H](CC(=O)O)CC[C@@H]21
